# ± gives the standard deviation.
# What was measured:
# Conditions in all cases: modulator concentration 10 µM
# [1] = tested on: RAW-Dual (murine macrophage reporter line); test: NF-kB reporter (SEAP) activity fold change vs agonist alone; higher = enhanced NF-kB activity
# Outline: (§1)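 RAW-Dual murine macrophage reporter cells were seeded at 50 000 per well in 384-well plates and pre-incubated 1 hour at 37 °C with compound pin-transferred to 10 μM final. After 1 hour, a PRR agonist was added and cells incubated overnight. Supernatant NF-κB (SEAP, QUANTI-Blue, 620 nm absorbance) and IRF (Lucia luciferase, QUANTI-Luc, luminescence) signals were divided by the mean agonist-only control on the same plate to give fold change. Two replicate plates were averaged, with errors by propagation.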
# [2] = tested on: RAW-Dual (murine macrophage reporter line); test: IRF reporter (Lucia luciferase) activity fold change vs agonist alone; higher = enhanced IRF activity
# Outline: as §1
# [3] = tested on: RAW-Dual (murine macrophage reporter line); test: viability score (confluency relative to resting cells, overnight) (fraction); higher = more viable, active = viable (0.7 or more)
# Outline: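 Confluency was the readout: RAW-Dual macrophages were imaged with IncuCyte after an overnight exposure to compound at 10 μM final. IncuCyte software produced two masks over all imaged wells. The viability score expresses confluency against resting cells, and both masks had to exceed 70% of resting cells for a compound to meet the cutoff.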
# [4] = agonist: CpG ODN 1826 0.5 ug/mL
Structure (SMILES),"NF-kB reporter [1, 4]",NF-kB reporter ([1]; agonist: LPS 0.1 ug/mL),NF-kB reporter ([1]; agonist: MPLA […]),IRF reporter ([2]; agonist: 3'3'-cGAMP 10 ug/mL),IRF reporter ([2]; agonist: LPS 0.1 ug/mL),IRF reporter ([2]; agonist: MPLA […]),viability score [3]
CCOC(=O)C1CCN(C(=O)c2ccc(C#CC(C)(C)O)cc2)CC1,0.747 ± 0.063,0.845 ± 0.041,1.1 ± 0.1,0.91 ± 0.048,1.34 ± 0.077,1.46 ± 0.12,1.01 (active)
CC12CCC(=O)C=C1C=CC1C2CCC2(C)C1CCC21CCC(=O)O1 (centres undefined),0.781 ± 0.19,0.958 ± 0.084,0.93 ± 0.059,0.963 ± 0.034,1.1 ± 0.21,1.06 ± 0.12,1.01 (active)
N#Cc1c(NC(NC(=O)c2cccs2)C(Cl)(Cl)Cl)sc2c1CCCC2 (centres undefined),0.669 ± 0.038,1.13 ± 0.076,0.878 ± 0.1,0.66 ± 0.022,0.694 ± 0.086,0.69 ± 0.073,0.986 (active)
COc1ccc(C2N3CC4(C)CN2CC(C)(C3)C4O)cc1 (centres undefined),0.816 ± 0.067,0.949 ± 0.046,0.966 ± 0.1,0.995 ± 0.055,1.49 ± 0.086,1.66 ± 0.15,1.01 (active)
Oc1ccccc1-c1cc(C(F)(F)F)on1,1.02 ± 0.08,0.982 ± 0.068,0.956 ± 0.096,0.349 ± 0.023,1.06 ± 0.066,1.12 ± 0.1,0.361 (inactive)
Cc1ccc(-c2ccc3nnc(CCC(=O)NCc4ccc(C(F)(F)F)cc4)n3n2)cc1C,0.671 ± 0.041,1.04 ± 0.086,1.04 ± 0.07,0.747 ± 0.047,1.15 ± 0.23,1.16 ± 0.41,0.94 (active)
NC(=O)NO,1.31 ± 0.18,1.21 ± 0.29,0.96 ± 0.057,0.905 ± 0.028,1.44 ± 0.26,1.09 ± 0.084,1 (active)
CCOc1ccccc1OCCCCOc1cccc(Cl)c1,0.947 ± 0.15,1.04 ± 0.093,0.951 ± 0.084,0.956 ± 0.025,1.21 ± 0.15,1.23 ± 0.2,1 (active)
N#Cc1cc2c(nc1N1CC(Cn3nc(C4CC4)ccc3=O)C1)CCC2,1.44 ± 0.078,1.21 ± 0.099,1.63 ± 0.24,0.866 ± 0.12,1.03 ± 0.17,1.18 ± 0.34,0.946 (active)
COC(=O)C1=CN(CC2CCCO2)C=C(C(=O)OC)C1c1ccc(OC)cc1 (centres undefined),1.1 ± 0.063,1.04 ± 0.079,1.09 ± 0.036,0.913 ± 0.037,0.993 ± 0.057,1.04 ± 0.1,0.993 (active)
c1ccc(-c2ccc(C(c3ccccc3)n3ccnc3)cc2)cc1 (centres undefined),0.825 ± 0.097,0.893 ± 0.083,1.22 ± 0.12,0.966 ± 0.044,1.31 ± 0.076,1.41 ± 0.15,1 (active)
COc1cc2nc(N3CCN(C(=O)C4CCCO4)CC3)nc(N)c2cc1OC.Cl.O.O (centres undefined),0.675 ± 0.12,0.937 ± 0.069,0.863 ± 0.052,0.963 ± 0.029,1.09 ± 0.094,1.16 ± 0.2,0.996 (active)
CC(=O)N1CC(C(=O)Nc2cccc(Br)c2)C1,1.11 ± 0.063,1.05 ± 0.08,0.963 ± 0.031,0.932 ± 0.034,1.05 ± 0.062,0.971 ± 0.11,0.998 (active)
CC12C=CC(CO)(O1)C1C(=O)NC(=O)C12 (centres undefined),1.26 ± 0.1,1.07 ± 0.066,0.838 ± 0.082,0.907 ± 0.047,0.469 ± 0.027,0.32 ± 0.027,0.783 (active)
O=C(NCCOc1cccc2cccnc12)c1c(F)cccc1F,0.911 ± 0.088,1.01 ± 0.13,0.859 ± 0.049,0.961 ± 0.048,1.01 ± 0.1,1.05 ± 0.31,1.01 (active)
COCCCNC(=O)CSc1ccc(Cl)cc1,1.07 ± 0.17,0.974 ± 0.11,0.952 ± 0.13,0.889 ± 0.063,1.12 ± 0.28,1.1 ± 0.13,1 (active)
CC(C)c1c(C(=O)Nc2ccccc2)c(-c2ccccc2)c(-c2ccc(F)cc2)n1CC[C@@H](O)C[C@@H](O)CC(=O)O [Prestw-1232],1.63 ± 0.21,1.05 ± 0.11,1.16 ± 0.033,0.893 ± 0.036,0.928 ± 0.068,1.13 ± 0.12,0.995 (active)
CCC(=O)Nc1ccc(NC(=O)c2ccccc2OC)cc1,0.932 ± 0.086,1.04 ± 0.083,0.997 ± 0.064,1 ± 0.042,1.25 ± 0.087,0.969 ± 0.076,1.01 (active)
CC(C)OCc1ccc(C(=O)Nc2nnc(C(C)C)s2)o1,0.988 ± 0.1,1 ± 0.079,0.961 ± 0.15,0.986 ± 0.051,1.11 ± 0.068,1.05 ± 0.08,1.01 (active)
Cc1ccc([N+](=O)[O-])cc1S(=O)(=O)N(C)C,1.05 ± 0.17,0.949 ± 0.077,1 ± 0.1,1.06 ± 0.037,1.09 ± 0.26,1.2 ± 0.12,1 (active)
COc1ccc(-c2cc(C(F)(F)F)n3nc(C(=O)Nc4cc(OC)c(OC)c(OC)c4)c(Cl)c3n2)cc1OC,0.885 ± 0.081,1.01 ± 0.089,0.795 ± 0.058,0.566 ± 0.14,1.27 ± 0.19,1.1 ± 0.12,1.01 (active)
CNC1CCCN(c2c(F)cc3c(=O)c(C(=O)O)cn(C4CC4)c3c2OC)C1 (centres undefined),0.783 ± 0.095,0.821 ± 0.04,1.12 ± 0.16,1.02 ± 0.048,1.35 ± 0.094,1.43 ± 0.14,0.999 (active)
CN(C)c1cncc(OC2CCN(S(C)(=O)=O)C2)n1 (centres undefined),1.02 ± 0.12,1.12 ± 0.1,0.911 ± 0.04,0.836 ± 0.045,0.951 ± 0.064,0.923 ± 0.07,1.01 (active)
CCn1cc(C(=O)O)c(=O)c2cc(F)c(N3CCN(C)CC3)cc21.CS(=O)(=O)O,1.12 ± 0.15,1.3 ± 0.22,0.938 ± 0.096,0.858 ± 0.037,1.45 ± 0.12,1.17 ± 0.11,0.986 (active)
COC(=O)C1=CN(C2CC2)C=C(C(=O)OC)C1c1ccccc1OC,0.917 ± 0.074,1.05 ± 0.058,0.97 ± 0.061,0.934 ± 0.074,1.22 ± 0.17,1 ± 0.097,1.01 (active)
O=C(O)c1cc(O)c(O)c(O)c1,0.306 ± 0.013,0.876 ± 0.078,0.749 ± 0.062,0.594 ± 0.03,1.16 ± 0.2,0.97 ± 0.27,1.02 (active)
COc1ccc(-c2[nH]c(-c3ccccc3)nc2SCC(=O)NC2CCCC2)cc1,0.875 ± 0.061,1.07 ± 0.069,1.64 ± 0.11,0.892 ± 0.03,1.09 ± 0.095,1.11 ± 0.1,1 (active)
